Screening results as filed in PubChem BioAssay.
LEDGF integ inh: blocks HIV-1 LEDGF/p75-dependent DNA integration; TR-FRET IN-LEDGF/p75 DNA integration, Eu/Cy5; inhibition, % at 3.7 µM; 370,000 compounds, 0.64% hits; AID 743269;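 active = inhibition above the screen-wide mean plus 3 SD, cut at about 13% in these data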;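 also: signal is the Cy5 over europium emission ratio at 671 and 618 nm; 0% = plate median of compound wells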
PRMT1 FP inh: blocks human protein arginine methyltransferase 1; recombinant PRMT1, activity-based probe fluorescence polarization; AID 652257; 370,000 compounds, 1.3% hits; Q99873; inhibition, % at 2.79 µM;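 active = inhibition above about 21% made by adding two undisclosed values, limit read from the data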
UHRF1 binding: human UHRF1 methylated DNA binding inhibitors; 370,000 compounds, 0.75% hits; Q96T88; UHRF1 binding to methylated oligo, TR-FRET; inhibition, % at 4.4 µM; in the data active = inhibition above about 21%;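 also: UHRF1 SRA domain binding a hemimethylated CpG hairpin DNA probe; 0% = median of test compound wells and 100% = reference inhibitor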
Target sequence (Q96T88 whole entry, looked up, the tested form may be a part): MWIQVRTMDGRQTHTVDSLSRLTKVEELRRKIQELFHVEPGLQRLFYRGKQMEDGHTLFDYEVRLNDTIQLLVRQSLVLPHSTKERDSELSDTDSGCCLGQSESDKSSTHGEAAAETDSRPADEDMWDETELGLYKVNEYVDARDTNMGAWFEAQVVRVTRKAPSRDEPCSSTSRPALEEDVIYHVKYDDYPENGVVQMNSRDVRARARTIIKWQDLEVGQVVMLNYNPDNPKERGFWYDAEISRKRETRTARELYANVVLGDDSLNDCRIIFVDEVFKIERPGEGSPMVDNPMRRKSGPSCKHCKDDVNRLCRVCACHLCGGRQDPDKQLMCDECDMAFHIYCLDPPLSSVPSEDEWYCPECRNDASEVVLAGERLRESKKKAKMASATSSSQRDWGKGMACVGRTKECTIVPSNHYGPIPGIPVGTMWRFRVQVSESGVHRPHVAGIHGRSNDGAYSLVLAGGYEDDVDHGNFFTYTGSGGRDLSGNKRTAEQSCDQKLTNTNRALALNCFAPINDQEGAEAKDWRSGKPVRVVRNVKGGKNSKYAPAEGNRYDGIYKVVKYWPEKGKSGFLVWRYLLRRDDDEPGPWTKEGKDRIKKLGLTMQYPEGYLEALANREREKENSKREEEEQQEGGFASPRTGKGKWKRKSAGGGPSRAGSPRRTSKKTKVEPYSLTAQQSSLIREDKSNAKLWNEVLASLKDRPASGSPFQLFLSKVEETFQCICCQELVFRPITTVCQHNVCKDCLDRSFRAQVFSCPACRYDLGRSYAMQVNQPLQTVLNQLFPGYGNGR
MBD2 DNA inh: blocks human MBD2 binding to methylated DNA. 370,000 compounds, 0.31% hits. TR-FRET, MBD2 binding to methylated oligonucleotide. Q9UBB5. inhibition, % at 4.4 µM; in the data active = inhibition above about 13%
An asterisk follows results filed as active. A selection: hits, their analogues and other compounds. The true share with any hit is near 2.5%.

For COc1cc(/C=C/c2sc3ccccc3[n+]2CCCS(=O)(=O)[O-])ccc1O the results were LEDGF integ inh 8, PRMT1 FP inh 0, UHRF1 binding -47 and MBD2 DNA inh -26.
For CCOc1ccc(CCNC(=O)COc2cccc(-n3cnnn3)c2)cc1OCC the results were LEDGF integ inh 2, PRMT1 FP inh 1, UHRF1 binding -3 and MBD2 DNA inh 1.
For CCOc1ccc(/C=C2\SC(=S)NC2=O)cc1OC the results were LEDGF integ inh -1, PRMT1 FP inh -2, UHRF1 binding -4 and MBD2 DNA inh 1.
COc1cc2c(cc1OC)CN(c1nc(CN3CCCC3)nc3sc(C)c(C)c13)CC2 was read as LEDGF integ inh -4, PRMT1 FP inh 1, UHRF1 binding 34* and MBD2 DNA inh 3.
C[C@H]1[C@H](c2ccccc2)OC(O)([C@H](Cc2ccccc2)NC(=O)OC(C)(C)C)CN1C (stereo not given in full) was read as LEDGF integ inh 0, PRMT1 FP inh 4, UHRF1 binding 2 and MBD2 DNA inh 6.
For Cc1nn(-c2ccccc2)c(C)c1C(=O)Oc1ccccc1 the results were LEDGF integ inh 0, PRMT1 FP inh 0, UHRF1 binding 32* and MBD2 DNA inh 1.
Screening NC(=O)c1ccc(NC(=O)CSC(=O)c2ccccc2)cc1 returned LEDGF integ inh 1, PRMT1 FP inh 36*, UHRF1 binding -2 and MBD2 DNA inh -1.
Cc1cnc(CNC(=O)c2csc([C@@H]3C[C@H](O)[C@@H](CO)O3)n2)cn1 was read as LEDGF integ inh -4, PRMT1 FP inh 0, UHRF1 binding 4 and MBD2 DNA inh 1.
`C[C@@H]1CN([C@H](C)CO)C(=O)CCCn2nncc2CO[C@H]1CN(C)S(=O)(=O)c1ccc2ccccc2c1` gave LEDGF integ inh -10, PRMT1 FP inh 1, UHRF1 binding -1 and MBD2 DNA inh -7.
`Cc1ccc(-c2nc(N3CCN(C)CC3)c3ccccc3n2)cc1` gave LEDGF integ inh 1, PRMT1 FP inh 2, UHRF1 binding 0 and MBD2 DNA inh 5.
For C(=N/n1c2ccccc2c2ccccc21)/c1ccco1 the results were LEDGF integ inh -3, PRMT1 FP inh 2, UHRF1 binding -1 and MBD2 DNA inh 0.
For N#C/C(=C/c1cn(-c2ccccc2)nc1-c1cccc(S(=O)(=O)N2CCOCC2)c1)C(=O)NCc1ccco1 the results were LEDGF integ inh -2, PRMT1 FP inh 23*, UHRF1 binding -5 and MBD2 DNA inh 1.
For Cc1nnc(SCC(=O)NC(=O)NCc2ccco2)s1 the results were LEDGF integ inh 4, PRMT1 FP inh -2, UHRF1 binding 30* and MBD2 DNA inh -1.
`COc1cc(S(=O)(=O)N(Cc2cccnc2)Cc2cccc(OC)c2OC)ccc1-n1cnnn1` gave LEDGF integ inh -4, PRMT1 FP inh 2, UHRF1 binding 23* and MBD2 DNA inh 4.
`CC1=CC(C)(C)N2C(=O)C3(C(C#N)=C(N)OC4=C3C(=O)CC(C)(C)C4)c3c(C)c(C)cc1c32` (stereo not given) gave LEDGF integ inh -4, PRMT1 FP inh 3, UHRF1 binding 1 and MBD2 DNA inh -5.
Cc1oc(-c2ccc(Cl)cc2)cc1-c1nn2c(-c3ccoc3C)nnc2s1 was read as LEDGF integ inh 29*, PRMT1 FP inh 13, UHRF1 binding 23* and MBD2 DNA inh 7.
`Cc1ccc(NC(=O)CN2C(=O)N/C(=C/c3cc(C)n(-c4cccc(C(=O)O)c4)c3C)C2=O)cc1` gave LEDGF integ inh 26*, PRMT1 FP inh 25*, UHRF1 binding 37* and MBD2 DNA inh 8.
COC(=O)C[C@@H]1CC[C@H]2[C@@H](COc3ccc(NC(=O)c4ccc(Cl)cc4)cc3C(=O)N2C)O1 was read as LEDGF integ inh -1, PRMT1 FP inh 2, UHRF1 binding 2 and MBD2 DNA inh 8.
Screening O=[N+]([O-])c1ccc(-c2ccc(/C=N/c3c(-c4ccco4)nc4ccccn34)o2)cc1 returned LEDGF integ inh 8, PRMT1 FP inh 23*, UHRF1 binding 3 and MBD2 DNA inh 0.
O=C1/C(=C\c2ccco2)SC(=S)N1Cc1ccccc1 was read as LEDGF integ inh 3, PRMT1 FP inh 19, UHRF1 binding 1 and MBD2 DNA inh -3.
Screening CCCN(CCO)CCCc1ccccc1 returned LEDGF integ inh 89*, PRMT1 FP inh 0, UHRF1 binding -1 and MBD2 DNA inh 1.
Screening O=C(CCNc1ccc(Cl)cc1)c1cccs1 returned LEDGF integ inh 2, PRMT1 FP inh 3, UHRF1 binding -3 and MBD2 DNA inh 2.
O=C(COc1cccc(NC(=O)c2ccccc2)c1)c1ccccc1 was read as LEDGF integ inh 5, PRMT1 FP inh 3, UHRF1 binding 27* and MBD2 DNA inh 8.
Cc1ccc(C(=O)NNC(=O)CSc2nc(N)cc(N)n2)cc1 was read as LEDGF integ inh 1, PRMT1 FP inh 1, UHRF1 binding -1 and MBD2 DNA inh -5.
Screening COC(=O)c1csc(S(=O)(=O)N2CCCCC2)c1OC returned LEDGF integ inh 2, PRMT1 FP inh -5, UHRF1 binding 0 and MBD2 DNA inh 2.
COc1ccccc1NC(=S)NC(=O)c1c(-c2ccccc2Cl)noc1C was read as LEDGF integ inh 0, PRMT1 FP inh 5, UHRF1 binding 24* and MBD2 DNA inh 2.
Screening CC1(C)CC[C@]2(C(=O)O[C@@H]3OC(CO)[C@@H](O)[C@H](O)[C@H]3O)CC[C@]3(C)C(=CCC4[C@@]5(C)CC[C@H](O[C@@H]6OC(C(=O)O)[C@@H](O)[C@H](O)[C@H]6O)C(C)(C)C5CC[C@]43C)[C@@H]2C1 (stereo not given in full) returned LEDGF integ inh 16*, PRMT1 FP inh 3, UHRF1 binding 1 and MBD2 DNA inh 0.
COc1ccc(/C=C(\NC(=O)c2ccccc2)C(=O)N2CCCCC2)cc1OC was read as LEDGF integ inh 7, PRMT1 FP inh -2, UHRF1 binding 56* and MBD2 DNA inh -2.
COC(=O)CC1C(=O)NC2CCCCC2N1C(=O)CCl (stereo not given) was read as LEDGF integ inh 2, PRMT1 FP inh 3, UHRF1 binding 0 and MBD2 DNA inh -3.
Screening COc1ccc(/C=C/c2nc(-c3ccccc3O)n[nH]2)cc1 returned LEDGF integ inh -4, PRMT1 FP inh 3, UHRF1 binding 66* and MBD2 DNA inh 4.
For COc1ccccc1N1CCN(S(=O)(=O)c2cccs2)CC1 the results were LEDGF integ inh -3, PRMT1 FP inh 1, UHRF1 binding 39* and MBD2 DNA inh -3.
